Cytotoxicity call data for 35 compounds are collected here from the antibiotic and cytotoxicity screens of Wong et al. (2023).

Among all 39,000 compounds or so, about 1,500 (3.8%) were called active. This excerpt belongs to a sample that is enriched for actives.

This test has as its system HSkMC (human skeletal muscle cells). Put plainly: cytotoxicity call (relative viability < 0.9). The conditions noted are these: 10 µM.
`COc1ccccc1-c1cnc2c(c1)C(=O)N([C@H](C)CO)C[C@@H](C)[C@H](CN(C)C(=O)c1ccncc1)O2`: the cytotoxicity call was “inactive”. Consider `Cl.N=c1ccn2c(n1)OC1C(O)C(CO)OC12` (stereo unspecified), for which the cytotoxicity call is “inactive”.

In the case of `O=C(C[C@@H]1CC[C@@H]2[C@H](COC[C@@H](O)CN2C(=O)c2ccc3c(c2)OCO3)O1)NCCN1CCCC1`, the cytotoxicity call was “inactive”. Consider `O=C(O)CNC(=O)C(=O)O`, for which the cytotoxicity call was “active”. In the case of `CN1C(=O)COc2cc(N)ccc21`, the cytotoxicity call is “inactive”. Turning to `C[C@H](CO)N1C[C@H](C)[C@H](CN(C)Cc2ccc(-c3ccccc3)cc2)Oc2ccc(NC(=O)Nc3cccc4ccccc34)cc2C1=O`, the cytotoxicity call is “active”.

`C[C@@H]1CN([C@@H](C)CO)C(=O)Cc2cc(NC(=O)Nc3ccccc3)ccc2O[C@@H]1CN(C)Cc1ccc(C(F)(F)F)cc1`: the cytotoxicity call is “active”. With `C=CCC[C@@H](Cc1ccc(F)cc1)C(=O)OC[C@H](Cc1c[nH]c2ccccc12)NC(=O)[C@H](CC=C)CC(=O)N(CCO)Cc1ccccc1`, the cytotoxicity call was “inactive”. As for `O=C(CN1CCOCC1)NCC[C@@H]1CC[C@H](NS(=O)(=O)c2ccc(Cl)cc2)[C@@H](CO)O1`, the cytotoxicity call is “inactive”. On to `C/C=C/[C@@H](CCn1cc(CCO[Si](C(C)C)(C(C)C)C(C)C)nn1)[Si](C)(C)c1ccc(OC)cc1`, for which the cytotoxicity call is “inactive”. With `COCc1cn(CC[C@@H]2CC[C@@H](NC(=O)CCN3CCCCC3)[C@@H](CO)O2)nn1`, the cytotoxicity call is “inactive”.

As to `C[C@@H]1CCCCO[C@@H](CN(C)C(=O)NC2CCCCC2)[C@H](C)CN([C@@H](C)CO)C(=O)c2cc(NC(=O)Nc3ccc(C(F)(F)F)cc3)ccc2O1`, the cytotoxicity call was “inactive”. For `C[C@@H]1CN([C@@H](C)CO)C(=O)c2cccc(NC(=O)Nc3cccc4ccccc34)c2O[C@H]1CN(C)S(=O)(=O)c1ccc(F)cc1` the value was “inactive”; for `COc1ccc(CN(C)C[C@H]2OCCCC[C@H](C)Oc3ccc(NC(=O)c4ccccc4)cc3C(=O)N([C@@H](C)CO)C[C@H]2C)cc1`, “inactive”. In the case of `C[C@H]1CN([C@@H](C)CO)S(=O)(=O)c2ccc(C#Cc3ccccc3F)cc2O[C@@H]1CN(C)C(=O)c1ccc2c(c1)OCO2`, the cytotoxicity call is “inactive”. With `CC[C@@H]1COCCC(=O)N1`, the cytotoxicity call was “inactive”. As for `C[C@@H]1CN([C@H](C)CO)C(=O)c2cc(NC(=O)Nc3ccc(F)cc3)ccc2O[C@@H]1CN(C)Cc1ccc(Cl)c(Cl)c1`, the cytotoxicity call is “inactive”. For `C[C@@H]1CCCCO[C@@H](CN(C)C(=O)Cc2ccccc2)[C@H](C)CN([C@@H](C)CO)C(=O)c2cc(NS(=O)(=O)c3ccc(Cl)cc3)ccc2O1`, the cytotoxicity call is “inactive”. With `COc1ccc(S(=O)(=O)N(C)C[C@@H]2Oc3ccc(NC(=O)c4ccncc4)cc3C(=O)N([C@@H](C)CO)C[C@H]2C)cc1`, the cytotoxicity call is “inactive”. The same measure for `COc1ccc(NC(=O)Nc2ccc3c(c2)CC(=O)N([C@H](C)CO)C[C@H](C)[C@@H](CN(C)Cc2ccc(-c4ccccc4)cc2)O3)cc1`: “active”; for `CC(C)(C)S(=O)N1Cc2cc(C(=O)NCc3ccc4c(c3)OCO4)nc(-c3cccc(C#CCC4CCCC4)c3)c2[C@H]1CCO` (stereo partly specified): “inactive”.

Regarding `COc1ccc(NC(=O)Nc2ccc3c(c2)CC(=O)N([C@@H](C)CO)C[C@@H](C)[C@@H](CN(C)Cc2ccc(Cl)c(Cl)c2)O3)cc1`, the cytotoxicity call was “inactive”. As to `CCCCCCCCNC(C)C(O)c1ccc(SC(C)C)cc1` (stereo unspecified), the cytotoxicity call is “active”. For `Cc1noc(C)c1NC(=O)N(C)C[C@H]1Oc2ccc(NC(=O)C3CC3)cc2CC(=O)N([C@@H](C)CO)C[C@H]1C` the value was “inactive”; for `O=C(Nc1cc(C(F)(F)F)cc(C(F)(F)F)c1)Nc1c(Br)cc(Br)cc1-c1nn[nH]n1`, “inactive”; for `C[C@H](CO)N1C[C@H](C)[C@H](CN(C)C(=O)Nc2cccc3ccccc23)Oc2ccc(NS(=O)(=O)c3ccc(F)cc3)cc2C1=O`, “inactive”. For `C[C@H](CO)N1C[C@H](C)[C@H](CN(C)Cc2ccccc2)Oc2ccc(NC(=O)Nc3ccc(C(F)(F)F)cc3)cc2CC1=O` the value was “active”.

As for `C[C@H]1CN([C@@H](C)CO)C(=O)Cc2cc(NC(=O)Nc3ccc(F)cc3)ccc2O[C@@H]1CN(C)Cc1ccc(Cl)c(Cl)c1`, the cytotoxicity call is “active”. For `C[C@@H]1CCCCO[C@H](CN(C)Cc2ccc3c(c2)OCO3)[C@@H](C)CN([C@H](C)CO)C(=O)c2cc(NC(=O)Nc3cccc4ccccc34)ccc2O1` the value was “inactive”; for `O=C(/C=C/c1ccc(O)c(O)c1)O[C@@H]1C[C@](OC(=O)/C=C/c2ccc(O)c(O)c2)(C(=O)O)C[C@@H](OC(=O)/C=C/c2ccc(O)c(O)c2)[C@H]1O`, “inactive”; for `CO[C@@H]1CN(C)C(=O)c2cc(NS(C)(=O)=O)ccc2OC[C@@H](C)N(C(=O)C2CCOCC2)C[C@@H]1C`, “inactive”. The same measure for `Cn1cnc(S(=O)(=O)N2C[C@H](O)COC[C@@H]3O[C@H](CC(=O)NCc4ccc(F)cc4)CC[C@H]32)c1`: “inactive”; for `Nc1ncnc2c1ncn2C1OC(COP(=O)(O)OP(=O)([O-])OP(=O)([O-])O)C(O)C1O.[Na+].[Na+]` (stereo unspecified): “inactive”; for `C[C@@H]1CN([C@H](C)CO)C(=O)c2ccccc2-c2ccccc2CO[C@@H]1CN(C)C(=O)Nc1cccc(C(F)(F)F)c1`: “inactive”. As to `C[C@@H]1CN([C@H](C)CO)C(=O)c2cccc(NC(=O)Nc3cccc4ccccc34)c2O[C@H]1CN(C)C(=O)Nc1ccc(C(F)(F)F)cc1`, the cytotoxicity call is “inactive”.
